Among the data in PubChem BioAssay (Tox21) are Potency and outcome values, retold here.

Structures are written as SMILES. Values without a mark were called inactive. Inconclusive results are not listed. The source made the active and inactive calls. Unless noted, calls follow the shape of the dose curve; as a rule, active = well fitted curve in the direction sought with a large enough effect in the repeat runs; inconclusive = weak or mixed curves; inactive = no such curve, though single readings can be large; an effect the other way counts as inactive or inconclusive.

The target of test [1] is Progesterone receptor (Homo sapiens) (UniProt P06401). Briefly: qHTS assay to identify small molecule agonists of the progesterone receptor (PR) signaling pathway (AID 1346784; calls by dose curve; also: nearly all actives have a fitted effect of over 30% in size). The method, boiled down:
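Compounds were tested for PR agonism in HEK 293T cells bearing a beta-lactamase gene under UAS control. Treatment lasted 16 hr at 37C; signal came from fluorescence of a FRET substrate.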

Test [2] shares this target. Briefly: qHTS assay to identify small molecule antagonists of the progesterone receptor (PR) signaling pathway (AID 1346795; active = well fitted inhibition curve with a large enough effect in the signal ratio in the repeat runs, not every such curve was filed as active; the % refers to the signal ratio; also: potency is read from the fitted curve at half-maximal effect). The gist of the method: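 In HEK293T cells bearing the PR-UAS-bla reporter, compound effects on promegestone-driven (1 nM) beta-lactamase expression are assessed after 16 hr using a fluorescent FRET substrate incubated 2 hr at room temperature.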

The nature of test [3]: qHTS assay to identify small molecule antagonists of the progesterone receptor (PR) signaling pathway - cell viability counter screen (AID 1346798). Also: series mostly up to about 92 µM; nearly all actives have a fitted effect of over 50% in size. The gist of the method: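 Following a 4 hr attachment, PR-UAS-bla HEK293T cells in charcoal-stripped FBS medium were exposed to compounds with R5020 for 16 hr; CellTiter-Glo was added and luminescence read after 30 min at room temperature.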

Test [4] in a line: qHTS assay to identify small molecule agonists of the progesterone receptor (PR) signaling pathway - cell viability counter screen (AID 1346799; calls by dose curve; also: nearly all actives have a fitted effect of over 45% in size; also: potency is read from the fitted curve at half-maximal effect). The gist of the method: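 Here, 3,000 PR-UAS-bla HEK293T cells per well were treated with compounds for 16 hr after a 6 hr preincubation at 37C and 5% CO2; cell viability is the CellTiter-Glo luminescence signal.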
Test [5] is described as follows: qHTS assay to identify small molecule antagonists of the TGF-beta/Smad signaling pathway - cell viability counter screen (AID 1346824). Also: nearly all actives have a fitted effect of over 50% in size. The gist of the method:
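SBE-bla HEK 293T cells were plated overnight at 37 C, then given compounds in DMSO plus TGF-beta1 (added as 0.25 ng/mL solution) for 5 hr. After the bla read, CellTiter-Glo was added to the same wells and luminescence read after 30 min at room temperature.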

A short description of test [6]: qHTS assay to identify small molecule agonists of the TGF-beta/Smad signaling pathway - cell viability counter screen (AID 1346829). Also: top concentration of the series differs between compounds; nearly all actives have a fitted effect of over 45% in size. The method, boiled down:
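Here the cytotoxicity of library compounds is measured in SBE-bla HEK 293T cells treated for 5 hr, using CellTiter-Glo added to wells already read for the beta-lactamase reporter.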

Test [7] can be described thus: qHTS assay to identify small molecule agonists of the TGF-beta/Smad signaling pathway (AID 1346859; active = well fitted activation curve with a large enough effect in the signal ratio in the repeat runs, not every such curve was filed as active; the % refers to the signal ratio; also: potency is read from the fitted curve at half-maximal effect; as to activation: series mostly up to about 77 µM). The method, boiled down:
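Each well held 4,000 SBE-bla HEK 293T cells incubated overnight before compound addition; 5 hr later the cleavable FRET substrate went on for 2 hr at room temperature, and fluorescence was read at two emissions.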

Test [8] deals with Thyrotropin-releasing hormone receptor (Homo sapiens) (UniProt P34981). Description: qHTS assay to identify small molecule antagonists of the thyrotropin-releasing hormone receptor (TRHR) signaling pathway (AID 1346877; active = well fitted inhibition curve with a large enough effect in the repeat runs, not every such curve was filed as active; also: series mostly up to about 51 µM). The method, boiled down:
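HEK293/TRHR cells, 18 h, 37 °C; Ca2+ dye 2 h; cpd 5 min RT; TRH 1 nM final; fluorescence read 3 min, 1 s intervals; 15 concs, triplicate.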

Test [9] has the same target. Briefly: qHTS assay to identify small molecule agonists of the thyrotropin-releasing hormone receptor (TRHR) signaling pathway (AID 1346891; calls by dose curve; also: series mostly up to about 58 µM). The gist of the method: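 Screening of agonists relied on calcium signalling in HEK293 cells expressing human TRHR: dye loading 2 h at 37 °C preceded compound addition and a 3-min fluorescence time course.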
Test [10] in a line: Human pregnane X receptor (PXR) small molecule agonists, qHTS cell viability counter screen (AID 1346977). Also: nearly all actives have a fitted effect of over 50% in size. Also: potency is read from the fitted curve at half-maximal effect. The method, boiled down: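 Tox21 qHTS format; PXR-Luc HepG2, 2,000/well, charcoal-stripped FBS 5%. Cpd exposure 24hr. Read: CellTiter-Fluor fluorescence, multiplexed with luciferase.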
A short description of test [11]: Caspase-3/7 induction in HepG2 cells by small molecules, qHTS assay (AID 1346978). Also: nearly all actives have a fitted effect of over 15% in size. The method, boiled down:
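Wild-type HepG2 cells (2,000/well) were settled 5 h at 37 C, 5% CO2, then exposed to compounds in DMSO for 17 h. Caspase-3/7 activity was read by luminescence 30 min after adding Caspase-Glo 3/7 reagent at room temperature.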

Test [12] is described as follows: Caspase-3/7 induction in CHO-K1 cells by small molecules, qHTS cell viability counter screen (AID 1346979). Also: nearly all actives have a fitted effect of over 35% in size. Also: potency is read from the fitted curve at half-maximal effect. The method, boiled down: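 CellTiter-Fluor viability check, qHTS format: wild-type CHO-K1, 16hr compound treatment, 1hr reagent incubation, fluorescence read.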
Test [13] can be described thus: Caspase-3/7 induction in CHO-K1 cells by small molecules, qHTS assay (AID 1346980). Also: nearly all actives have a fitted effect of over 15% in size. The method, boiled down:
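Wild-type cells were seeded at 1,500 per well and settled 5 hr at 37 C, 5% CO2, then exposed to DMSO-dissolved compounds for 17 hr. Caspase-Glo 3/7 reagent was added, and luminescence was read after 30min at room temperature.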

Test [14] can be described thus: Caspase-3/7 induction in HepG2 cells by small molecules, qHTS cell viability counter screen (AID 1346981). Also: nearly all actives have a fitted effect of over 30% in size. Also: potency is read from the fitted curve at half-maximal effect. The method, boiled down: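 Fluorescence read-out of live-cell protease activity (CellTiter-Fluor) after 1 hr with reagent. This was measured in the same wells as the caspase-3/7 luminescence, on HepG2 cells exposed to DMSO-dissolved compounds for 16 hr at 37 C.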

Test [15] addresses Nuclear receptor subfamily 1 group I member 2 (Homo sapiens) (UniProt O75469). Briefly: Human pregnane X receptor (PXR) small molecule agonists, qHTS assay (AID 1346982). Also: nearly all actives have a fitted effect of over 35% in size. Also: potency is read from the fitted curve at half-maximal effect. The gist of the method:
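HepG2 PXR-Luc reporter line, 5% charcoal-stripped FBS; 5 hr pre-incubation, compound (DMSO) 24 hr at 37 C/5% CO2; ONE-Glo 30 min RT; luminescence read-out.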

The target in test [16] is Cytochrome P450 2D6 (Homo sapiens) (UniProt P10635). Description: Cytochrome P450 Family 2 Subfamily D Member 6 (CYP2D6) small molecule antagonists: luciferase reporter qHTS assay (AID 1671196). Also: nearly all actives have a fitted effect of over 50% in size. Also: potency is read from the fitted curve at half-maximal effect. The gist of the method:
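Luminogenic proluciferin substrate, CYP2D6 enzyme; 10 min RT preincubation with compound, NADPH regeneration system added, 1 h RT. Stop/detection reagent, 20 min RT, luminescence read (RLU). Signal proportional to CYP activity.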

Test [17] is described as follows: qHTS assay to identify small molecule agonists of the estrogen receptor alpha (ER-alpha) signaling pathway in the presence of an antagonist - cell viability counter screen (AID 1259386).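 Also: series mostly up to about 92 µM; cells exposed to compounds for 22 h at 37 °C before the viability read; nearly all actives have a fitted effect of over 30% in size.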 The gist of the method:
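Read-out: CellTiter-Fluor fluorescence after 1hr reagent incubation, measured in the same wells as the luciferase readout. VM7Luc4E2 cells were exposed to 15 compound concentrations with 10.0nM ICI-182,780 for 22hr at 37C.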

Sequence of Progesterone receptor (Homo sapiens) (P06401 whole entry, looked up): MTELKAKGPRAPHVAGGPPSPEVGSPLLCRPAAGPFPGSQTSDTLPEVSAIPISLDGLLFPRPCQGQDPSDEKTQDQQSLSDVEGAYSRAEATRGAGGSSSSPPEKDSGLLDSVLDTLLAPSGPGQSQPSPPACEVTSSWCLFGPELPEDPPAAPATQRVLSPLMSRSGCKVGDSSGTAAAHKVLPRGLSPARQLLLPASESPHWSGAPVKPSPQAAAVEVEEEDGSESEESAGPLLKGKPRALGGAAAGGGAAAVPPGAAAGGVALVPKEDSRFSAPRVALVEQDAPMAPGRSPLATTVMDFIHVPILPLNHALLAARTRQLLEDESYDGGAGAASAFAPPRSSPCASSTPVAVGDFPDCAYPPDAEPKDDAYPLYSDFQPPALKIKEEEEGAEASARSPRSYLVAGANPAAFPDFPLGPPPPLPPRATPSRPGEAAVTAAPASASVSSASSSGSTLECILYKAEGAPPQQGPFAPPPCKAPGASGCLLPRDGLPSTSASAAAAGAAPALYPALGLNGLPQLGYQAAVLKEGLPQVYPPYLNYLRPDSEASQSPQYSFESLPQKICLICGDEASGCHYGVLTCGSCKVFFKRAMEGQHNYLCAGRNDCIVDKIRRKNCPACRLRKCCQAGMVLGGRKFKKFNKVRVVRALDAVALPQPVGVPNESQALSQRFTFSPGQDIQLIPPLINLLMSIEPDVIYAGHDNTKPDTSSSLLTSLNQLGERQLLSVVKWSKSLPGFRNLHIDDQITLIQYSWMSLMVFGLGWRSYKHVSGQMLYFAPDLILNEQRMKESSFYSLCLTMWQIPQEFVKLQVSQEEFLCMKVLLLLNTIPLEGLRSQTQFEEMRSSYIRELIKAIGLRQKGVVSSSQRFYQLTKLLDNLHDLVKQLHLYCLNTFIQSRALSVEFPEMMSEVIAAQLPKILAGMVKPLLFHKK
Sequence of Nuclear receptor subfamily 1 group I member 2 (Homo sapiens) (O75469 whole entry, looked up): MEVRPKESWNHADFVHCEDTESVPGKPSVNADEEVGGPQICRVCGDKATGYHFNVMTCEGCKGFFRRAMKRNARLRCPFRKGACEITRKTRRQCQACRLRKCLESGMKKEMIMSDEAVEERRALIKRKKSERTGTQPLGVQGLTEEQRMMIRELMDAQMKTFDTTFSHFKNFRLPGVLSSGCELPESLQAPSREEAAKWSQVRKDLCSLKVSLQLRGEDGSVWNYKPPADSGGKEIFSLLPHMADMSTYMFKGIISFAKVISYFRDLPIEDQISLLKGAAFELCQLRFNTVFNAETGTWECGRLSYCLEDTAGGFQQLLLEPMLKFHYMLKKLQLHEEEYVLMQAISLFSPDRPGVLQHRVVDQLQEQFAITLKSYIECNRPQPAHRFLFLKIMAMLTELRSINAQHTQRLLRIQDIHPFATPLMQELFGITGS
Sequence of Thyrotropin-releasing hormone receptor (Homo sapiens) (P34981 whole entry, looked up): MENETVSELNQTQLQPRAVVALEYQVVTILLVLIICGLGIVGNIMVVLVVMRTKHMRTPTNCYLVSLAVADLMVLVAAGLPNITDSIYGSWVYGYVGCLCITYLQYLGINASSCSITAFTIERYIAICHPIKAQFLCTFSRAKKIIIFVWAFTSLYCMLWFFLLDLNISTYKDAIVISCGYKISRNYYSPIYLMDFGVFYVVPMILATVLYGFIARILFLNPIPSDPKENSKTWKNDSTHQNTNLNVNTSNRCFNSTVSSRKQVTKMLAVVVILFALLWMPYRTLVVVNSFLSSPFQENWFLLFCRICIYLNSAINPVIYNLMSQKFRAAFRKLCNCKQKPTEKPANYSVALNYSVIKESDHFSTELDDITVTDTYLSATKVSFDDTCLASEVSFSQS
Sequence of Cytochrome P450 2D6 (Homo sapiens) (P10635 whole entry, looked up): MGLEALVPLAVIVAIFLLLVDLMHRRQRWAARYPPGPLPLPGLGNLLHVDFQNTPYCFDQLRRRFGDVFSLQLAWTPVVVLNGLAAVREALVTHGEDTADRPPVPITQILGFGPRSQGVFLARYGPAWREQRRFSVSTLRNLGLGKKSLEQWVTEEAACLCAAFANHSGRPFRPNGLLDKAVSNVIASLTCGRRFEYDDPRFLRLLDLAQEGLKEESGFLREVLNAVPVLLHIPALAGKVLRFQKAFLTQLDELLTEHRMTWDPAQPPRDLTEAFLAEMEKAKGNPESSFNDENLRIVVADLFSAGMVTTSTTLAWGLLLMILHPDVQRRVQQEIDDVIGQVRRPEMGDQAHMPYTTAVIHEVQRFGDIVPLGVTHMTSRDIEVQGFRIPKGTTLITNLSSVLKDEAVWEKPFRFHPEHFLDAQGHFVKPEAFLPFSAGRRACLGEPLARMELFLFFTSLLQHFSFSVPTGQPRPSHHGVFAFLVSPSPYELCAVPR

In the case of `O=C1C(c2[nH]c3ccc(S(=O)(=O)O)cc3c2O)=Nc2ccc(S(=O)(=O)O)cc21`, the Potency result in test [1], in test [2], in test [3], in test [4], in [5] and in test [6] was “inactive” throughout. The Potency entry in test [7], in test [8], in test [10], in test [11], in test [12] and in test [13] was “inactive” throughout. The Potency entry in [14] and in test [15] was “inactive” in each case. For the same compound, the call in test [9] was inactive. Moreover, the Potency in [16] is 63.3 µM (active).

Take `O=C(/C=C/c1ccc(O)c(O)c1)O[C@@H](C(=O)O)[C@@H](OC(=O)/C=C/c1ccc(O)c(O)c1)C(=O)O`: the Potency entry in [1], in test [2], in test [3], in test [4], in test [6] and in test [7] was “inactive” in each case. For the same compound, the Potency result in [8], in test [11], in [13], in test [14] and in [15] was “inactive” throughout. The outcome in test [9] was inactive. In addition, the Potency in [16] was 31.7 µM (active).

As for `FC(F)(F)c1cccc(Cl)c1`, the Potency entry in [17], in test [4], in test [5], in test [6], in test [7] and in test [10] was “inactive” in each case. Further, the Potency result in test [11], in test [12], in test [14], in test [15] and in test [16] was “inactive” in each case.

For the compound `CCN1C(=O)c2ccccc2C1Nc1ccc(OCCN2CCCCC2)cc1` (centres undefined), the Potency entry in test [1], in test [2], in test [3], in test [5], in test [6] and in test [7] was “inactive” each time. Also, the Potency result in [8], in test [11], in test [12], in test [13] and in test [14] was “inactive” throughout. The compound was classed as inactive in test [9]. The Potency in test [15] was 1.68 µM (active).

`Oc1cc(Cl)cc(Cl)c1Cl`: the Potency result in test [3], in [5], in test [7] and in test [13] was “inactive” each time.

`O=S(=O)(O)c1ccc(Nc2nc(Nc3ccc(/C=C/c4ccc(Nc5nc(Nc6ccc(S(=O)(=O)O)cc6)nc(N(CCO)CCO)n5)cc4S(=O)(=O)O)c(S(=O)(=O)O)c3)nc(N(CCO)CCO)n2)cc1`: the Potency result in test [17], in test [3], in [5], in test [6], in test [8] and in test [10] was “inactive” throughout. Besides, the Potency entry in test [11], in [12], in test [13], in test [14], in [15] and in test [16] was “inactive” in each case. Besides, the Potency in test [7] was 33.1 µM (active). In [9], the call was inactive.

With `C=CC(=O)Nc1cc2c(Nc3ccc(F)c(Cl)c3)ncnc2cc1OCCCN1CCOCC1`, the Potency entry in test [1], in test [3], in test [5], in test [6], in [8] and in test [13] was “inactive” in each case. In test [9], the compound was classed as inactive. In addition, the Potency in test [12] was 5.96 µM (active); in test [14] it was 5.96 µM (active); in [15], 10.6 µM (active).

Take `Cc1ccc(O)c(N)c1`: the Potency result in [3], in test [5], in test [6], in test [7], in [8] and in test [11] was “inactive” in each case. The Potency result in test [13] and in test [14] was “inactive” each time. Further, the result in test [9] was inactive. Also, the Potency is 61.2 µM (active) in test [12], 48.6 µM (active) in test [15] and 35.6 µM (active) in test [16].

In the case of `O=C(O)c1cc(N=Nc2ccc([N+](=O)[O-])cc2)ccc1O`, the Potency entry in test [1], in test [5], in test [6] and in [8] was “inactive” in each case. Also, the outcome in test [9] was inactive. The Potency in test [10] was 53.5 µM (active); in [12] it was 47.7 µM (active); in test [14], 53.5 µM (active); in [15], 0.301 µM (active); in [16], 69.7 µM (active).

As for `[Cu+]`, the Potency result in [1], in [2], in [3], in [4], in test [5] and in test [6] was “inactive” in each case. Also, the Potency entry in [7], in test [10], in [11], in test [12], in [13] and in test [14] was “inactive” each time. For the same compound, the Potency entry in [15] is “inactive”.

For the compound `CNC(=O)c1ccccc1Sc1ccc2c(/C=C/c3ccccn3)n[nH]c2c1`, the Potency was 16.8 µM (active) in test [2]; 33.5 µM (active) in test [4]; 26.6 µM (active) in test [12]; 0.376 µM (active) in [15]; 30.9 µM (active) in test [16]. Besides, the Potency result in [7] and in test [8] was “inactive” in each case. Also, in test [9], the compound was called inactive.

As to `O=C1CCc2cc(OCCCCc3nnnn3C3CCCCC3)ccc2N1`, the Potency result in test [1], in test [5], in [6], in test [8], in test [11] and in test [13] was “inactive” in each case. Moreover, the Potency result in [14] and in [16] was “inactive” throughout. Also, the compound was classed as inactive in [9]. Further, the Potency in [15] was 13.3 µM (active).
